# ChEMBL document CHEMBL5724796, “Tm Shift (DSF) assay results for EUbOPEN Chemogenomics Library” (2024)
# What was measured:
# Details in all cases: Compound concentration 20.0 uM
# [1] = molecular target: Tyrosine-protein kinase ABL1 (Homo sapiens) (UniProt P00519)
# [2] = molecular target: Bromodomain-containing protein 4 (Homo sapiens) (UniProt O60885)
# [3] = molecular target: Cyclin-dependent kinase 2 (Homo sapiens) (UniProt P24941)
# [4] = molecular target: Casein kinase I isoform delta (Homo sapiens) (UniProt P48730)
# [5] = molecular target: Glycogen synthase kinase-3 beta (Homo sapiens) (UniProt P49841)
# [6] = molecular target: Mitogen-activated protein kinase 1 (Homo sapiens) (UniProt P28482)
# [7] = molecular target: T1, Aurora kinase A (Homo sapiens) (UniProt O14965)
# T1 sequence (whole entry): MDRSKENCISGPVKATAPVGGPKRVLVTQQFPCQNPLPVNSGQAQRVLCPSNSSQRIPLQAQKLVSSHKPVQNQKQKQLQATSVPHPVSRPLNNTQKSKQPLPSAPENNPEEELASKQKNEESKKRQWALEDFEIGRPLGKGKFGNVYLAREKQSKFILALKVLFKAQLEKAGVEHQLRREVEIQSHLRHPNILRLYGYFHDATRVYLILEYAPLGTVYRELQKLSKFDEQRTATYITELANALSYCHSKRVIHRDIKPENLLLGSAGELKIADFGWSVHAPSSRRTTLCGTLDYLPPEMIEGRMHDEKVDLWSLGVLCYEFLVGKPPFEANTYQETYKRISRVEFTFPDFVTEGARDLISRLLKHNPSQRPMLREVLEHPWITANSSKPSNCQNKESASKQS
# [8] = molecular target: T2, Transcription intermediary factor 1-alpha (Homo sapiens) (UniProt O15164)
# T2 sequence (whole entry): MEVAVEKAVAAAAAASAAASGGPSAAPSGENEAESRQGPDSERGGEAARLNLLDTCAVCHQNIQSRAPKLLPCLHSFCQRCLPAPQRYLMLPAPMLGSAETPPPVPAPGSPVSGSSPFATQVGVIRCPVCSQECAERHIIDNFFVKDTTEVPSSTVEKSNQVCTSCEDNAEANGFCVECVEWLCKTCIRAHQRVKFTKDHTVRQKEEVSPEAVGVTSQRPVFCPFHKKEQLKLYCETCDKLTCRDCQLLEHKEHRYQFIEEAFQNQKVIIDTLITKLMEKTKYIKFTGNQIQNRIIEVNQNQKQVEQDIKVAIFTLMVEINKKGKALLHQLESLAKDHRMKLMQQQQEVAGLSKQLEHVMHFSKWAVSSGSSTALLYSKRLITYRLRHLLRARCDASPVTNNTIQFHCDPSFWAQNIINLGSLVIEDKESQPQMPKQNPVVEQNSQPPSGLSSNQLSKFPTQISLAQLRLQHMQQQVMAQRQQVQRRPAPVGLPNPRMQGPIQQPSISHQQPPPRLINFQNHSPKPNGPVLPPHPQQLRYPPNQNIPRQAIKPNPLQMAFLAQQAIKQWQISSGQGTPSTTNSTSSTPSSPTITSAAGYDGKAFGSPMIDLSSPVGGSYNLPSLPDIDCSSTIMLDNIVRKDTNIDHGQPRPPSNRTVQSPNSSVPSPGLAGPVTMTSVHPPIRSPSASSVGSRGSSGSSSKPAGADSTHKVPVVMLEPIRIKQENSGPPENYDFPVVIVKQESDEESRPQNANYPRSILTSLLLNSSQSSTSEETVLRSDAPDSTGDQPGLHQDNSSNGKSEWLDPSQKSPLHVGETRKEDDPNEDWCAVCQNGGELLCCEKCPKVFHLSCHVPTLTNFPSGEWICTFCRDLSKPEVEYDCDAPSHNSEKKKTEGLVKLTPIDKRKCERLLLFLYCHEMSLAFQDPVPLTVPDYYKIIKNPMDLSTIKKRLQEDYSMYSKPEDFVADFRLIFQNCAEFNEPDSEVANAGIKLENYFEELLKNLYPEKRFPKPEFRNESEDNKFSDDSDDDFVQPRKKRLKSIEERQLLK
# Sequence of Glycogen synthase kinase-3 beta (Homo sapiens) (P49841 whole entry, looked up): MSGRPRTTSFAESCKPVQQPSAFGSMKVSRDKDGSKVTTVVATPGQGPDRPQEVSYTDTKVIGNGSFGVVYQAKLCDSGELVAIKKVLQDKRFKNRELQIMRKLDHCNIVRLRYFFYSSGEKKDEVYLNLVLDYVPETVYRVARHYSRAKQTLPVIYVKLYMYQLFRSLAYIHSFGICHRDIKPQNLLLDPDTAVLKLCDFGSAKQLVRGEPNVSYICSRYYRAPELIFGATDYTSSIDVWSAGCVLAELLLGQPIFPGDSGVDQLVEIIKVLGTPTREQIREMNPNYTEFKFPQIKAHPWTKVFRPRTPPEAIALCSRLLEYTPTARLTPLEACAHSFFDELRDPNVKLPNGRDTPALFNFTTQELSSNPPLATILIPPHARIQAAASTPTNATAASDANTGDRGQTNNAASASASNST
# Sequence of Casein kinase I isoform delta (Homo sapiens) (P48730 whole entry, looked up, canonical isoform): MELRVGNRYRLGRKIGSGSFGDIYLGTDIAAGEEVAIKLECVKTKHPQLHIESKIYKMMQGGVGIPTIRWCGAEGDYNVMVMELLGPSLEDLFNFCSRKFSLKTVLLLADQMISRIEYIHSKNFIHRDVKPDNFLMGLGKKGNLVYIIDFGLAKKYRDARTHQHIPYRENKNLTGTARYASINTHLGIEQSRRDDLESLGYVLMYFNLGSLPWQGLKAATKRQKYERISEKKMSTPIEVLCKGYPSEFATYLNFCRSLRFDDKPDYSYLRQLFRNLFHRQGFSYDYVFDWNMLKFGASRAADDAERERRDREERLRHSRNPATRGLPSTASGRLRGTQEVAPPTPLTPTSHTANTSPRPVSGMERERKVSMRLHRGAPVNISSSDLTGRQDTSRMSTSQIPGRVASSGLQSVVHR
# Sequence of Tyrosine-protein kinase ABL1 (Homo sapiens) (P00519 whole entry): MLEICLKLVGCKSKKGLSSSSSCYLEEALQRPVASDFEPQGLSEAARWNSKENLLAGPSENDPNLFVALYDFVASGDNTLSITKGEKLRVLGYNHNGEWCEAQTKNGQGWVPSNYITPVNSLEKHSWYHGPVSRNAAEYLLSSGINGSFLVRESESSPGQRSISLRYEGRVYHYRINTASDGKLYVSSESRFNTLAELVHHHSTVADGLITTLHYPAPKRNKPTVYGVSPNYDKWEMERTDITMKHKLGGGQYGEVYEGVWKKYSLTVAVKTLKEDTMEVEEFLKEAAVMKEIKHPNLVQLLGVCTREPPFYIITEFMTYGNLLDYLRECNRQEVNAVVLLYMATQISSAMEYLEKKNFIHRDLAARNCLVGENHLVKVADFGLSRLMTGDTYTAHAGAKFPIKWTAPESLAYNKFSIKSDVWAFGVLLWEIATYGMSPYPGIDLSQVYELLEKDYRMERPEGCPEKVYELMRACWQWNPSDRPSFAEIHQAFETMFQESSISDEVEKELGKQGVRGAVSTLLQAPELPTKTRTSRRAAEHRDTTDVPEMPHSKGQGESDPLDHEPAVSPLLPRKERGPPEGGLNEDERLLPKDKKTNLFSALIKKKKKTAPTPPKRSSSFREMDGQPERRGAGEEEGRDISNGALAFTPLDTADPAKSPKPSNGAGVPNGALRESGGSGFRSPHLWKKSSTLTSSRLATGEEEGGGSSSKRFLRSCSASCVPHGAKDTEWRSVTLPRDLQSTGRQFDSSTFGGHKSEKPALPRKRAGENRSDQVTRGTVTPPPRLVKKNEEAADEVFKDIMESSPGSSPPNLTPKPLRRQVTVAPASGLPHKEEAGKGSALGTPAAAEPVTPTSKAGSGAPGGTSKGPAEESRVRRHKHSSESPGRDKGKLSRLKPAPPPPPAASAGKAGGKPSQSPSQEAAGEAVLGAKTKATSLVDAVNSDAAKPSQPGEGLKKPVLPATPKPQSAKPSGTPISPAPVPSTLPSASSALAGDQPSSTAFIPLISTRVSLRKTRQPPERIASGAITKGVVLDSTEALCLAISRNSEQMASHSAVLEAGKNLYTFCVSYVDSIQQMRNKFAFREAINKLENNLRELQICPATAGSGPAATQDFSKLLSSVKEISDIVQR
# Sequence of Mitogen-activated protein kinase 1 (Homo sapiens) (P28482 whole entry): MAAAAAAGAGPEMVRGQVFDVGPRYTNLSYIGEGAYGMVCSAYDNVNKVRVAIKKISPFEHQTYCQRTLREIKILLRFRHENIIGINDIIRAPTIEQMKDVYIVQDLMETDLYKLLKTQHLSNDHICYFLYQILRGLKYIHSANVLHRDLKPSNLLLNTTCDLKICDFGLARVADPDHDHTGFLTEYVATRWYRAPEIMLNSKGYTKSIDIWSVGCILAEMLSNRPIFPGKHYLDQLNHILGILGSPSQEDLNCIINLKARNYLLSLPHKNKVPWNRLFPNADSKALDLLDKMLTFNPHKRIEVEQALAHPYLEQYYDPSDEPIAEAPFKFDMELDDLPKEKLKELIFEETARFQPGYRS
SMILES,ΔTm [1],ΔTm [2],ΔTm [3],ΔTm [4],ΔTm [5],ΔTm [6],ΔTm [7],ΔTm [8]
C[C@@H]1CN(Cc2ncccn2)C[C@H]1c1nc2c(cnn2C2CCOCC2)c(=O)[nH]1,0.63 °C,-2.54 °C,0.17 °C,-0.3 °C,0.32 °C,0.24 °C,-2.46 °C,0.61 °C
CN(Cc1ccccc1)c1ccc2cc(C(=O)O)c(=O)oc2c1,0.44 °C,2.11 °C,0.37 °C,0.11 °C,0 °C,0.54 °C,-1.09 °C,0.17 °C
CCCCNc1cc(C(=O)O)cc(S(N)(=O)=O)c1Oc1ccccc1,0.19 °C,-1.86 °C,-0.19 °C,0.17 °C,-0.41 °C,0.13 °C,0.14 °C,0.82 °C
Cc1noc2c1-c1ccccc1C(c1ccc(Cl)cc1)=N[C@H]2CC(N)=O,0.53 °C,8.17 °C,0.94 °C,0.05 °C,-0.25 °C,0.12 °C,-2.42 °C,-0.29 °C
COc1ccc(C(=O)C2CCN(CC(=O)N(Cc3nc4c(c(=O)[nH]3)COCC4)CC3CC3)CC2)cc1,0.52 °C,-1.61 °C,0.34 °C,-0.4 °C,-0.12 °C,0.46 °C,-1.35 °C,0.91 °C
CCNC(=O)c1noc(-c2cc(C(C)C)c(O)cc2O)c1-c1ccc(CN2CCOCC2)cc1,0.97 °C,-0.86 °C,0.79 °C,0.41 °C,0.48 °C,-0.06 °C,0.68 °C,0.38 °C
CN1C[C@@H]2[C@H](C1)[C@H]2CN(Cc1ccc(F)c(Cl)c1)C(=O)c1cn(C)cn1,0.53 °C,-2.2 °C,0.3 °C,-0.21 °C,0.04 °C,0.19 °C,-1.34 °C,-1.48 °C
Nc1ncnc2c1ncn2[C@@H]1O[C@H](C[C@@H](N)CC[C@H](N)C(=O)O)[C@@H](O)[C@H]1O,0.31 °C,-2.03 °C,-0.94 °C,0.18 °C,-1.05 °C,-1.35 °C,-1.45 °C,-0.73 °C
CC(=Cc1cc(C)ccc1C=C(C)C(=O)NC(=N)N)C(=O)N=C(N)N,0.75 °C,-2.96 °C,-0.11 °C,0 °C,-0.1 °C,0.25 °C,-2.39 °C,-3.05 °C
Cc1ncsc1-c1ccc([C@H](C)NC(=O)[C@@H]2C[C@@H](O)CN2C(=O)[C@@H](NC(=O)COCCCOCCNC(=O)C[C@@H]2N=C(c3ccc(Cl)cc3)c3c(sc(C)c3C)-n3c(C)nnc32)C(C)(C)C)cc1,-0.44 °C,7 °C,-3.66 °C,0.48 °C,0 °C,0 °C,0 °C,-3.36 °C
CCCNC(=O)[C@H]1O[C@@H]1C(=O)N[C@H](C(=O)N1CCC[C@H]1C(=O)O)[C@@H](C)CC,0.43 °C,-1.16 °C,-0.18 °C,-0.02 °C,0.22 °C,-0.39 °C,-1.17 °C,-0.81 °C
Cc1sc(C(=O)c2cncnc2N[C@@H]2C[C@H](COS(N)(=O)=O)[C@@H](O)C2)cc1[C@@H]1NCCc2ccc(Cl)cc21,0.03 °C,-0.2 °C,-0.03 °C,-0.1 °C,-1.26 °C,0.53 °C,-1.12 °C,0.42 °C
Cc1noc(C)c1-c1cc(Cl)c(Nc2ccccc2C(=O)O)c(Cl)c1,0.49 °C,2.54 °C,-0.13 °C,-0.64 °C,-0.39 °C,0.1 °C,-2.08 °C,-1.42 °C
NS(=O)(=O)OC[C@H]1C[C@@H](Nc2ncncc2C(=O)c2ccn(Cc3cccc(Br)c3)n2)C[C@@H]1O,0.71 °C,-2.22 °C,0.03 °C,0.64 °C,1.22 °C,0.37 °C,-1.76 °C,-1.07 °C
CN1CCN(c2nc(-c3ccc(C(=O)NC4(C(=O)NCC#N)CCCCC4)cc3)cs2)CC1,0.26 °C,-0.96 °C,0.12 °C,-0.06 °C,-0.33 °C,-1.88 °C,-0.41 °C,-0.66 °C
COc1nc(Nc2cc(S(C)(=O)=O)ccc2N[C@@H](c2cccc3c2OC(F)(F)O3)c2ncccc2Cl)nc(N2CCNCC2)n1,-0.96 °C,-4.95 °C,-3.51 °C,-0.34 °C,0 °C,0 °C,-5.82 °C,0.37 °C

SMILES,ΔTm [1],ΔTm [2],ΔTm [3],ΔTm [4],ΔTm [5],ΔTm [6],ΔTm [7],ΔTm [8]
CC(C)NC(=O)c1ccc(OC(F)F)c(OCC2CC2)c1,0.64 °C,-3.14 °C,0.29 °C,-0.07 °C,-0.46 °C,0.24 °C,-2.33 °C,1.71 °C
CC(C)Cn1c(=O)n(C)c(=O)c2c(C(=O)N3CC[C@@H](O)C3)c(Cc3ccnc4ccccc34)sc21,-0.39 °C,2.2 °C,0.16 °C,0.09 °C,-1.09 °C,0.11 °C,-0.87 °C,2.02 °C
O=C(CN1CCN(C(=O)c2ccco2)CC1)Nc1cc(C(F)(F)F)ccc1Cl,0.19 °C,2.01 °C,0.06 °C,-0.11 °C,-0.95 °C,0.07 °C,-1.45 °C,0.51 °C
COc1cccc(OC)c1S(=O)(=O)Nc1noc2cc(Cn3cccn3)cc(OC)c12,0.73 °C,-2.01 °C,0.06 °C,-0.03 °C,-1.16 °C,0.02 °C,-0.5 °C,-1.5 °C
COc1cc2c(cc1OC)[C@H]1C[C@@H](O)[C@H](CC(C)C)CN1CC2,0.04 °C,1.89 °C,0.25 °C,-0.17 °C,-0.88 °C,0.59 °C,-0.72 °C,0.12 °C
CCN(CC)C(=O)/C(C#N)=C/c1cc(O)c(O)c([N+](=O)[O-])c1,0.3 °C,0.45 °C,0.11 °C,-0.1 °C,-0.28 °C,0.32 °C,-0.58 °C,0.24 °C
CC(C)c1ccc(C(=O)N=C(N)N)cc1S(C)(=O)=O,0.77 °C,-2.81 °C,0.03 °C,-0.25 °C,-0.76 °C,0.04 °C,-2.37 °C,-0.41 °C
Cc1nc(-c2cnc(NC(C)C)n(C)c2=O)ccc1Oc1ccnc(-c2cnn(C)c2)c1,13.3 °C,-1.75 °C,0.63 °C,0.37 °C,-0.22 °C,-0.25 °C,0.8 °C,-1.36 °C
Cc1ccc(NC2=CC(=O)c3sc(C)nc3C2=O)cc1,0.31 °C,-1.66 °C,0.97 °C,-0.17 °C,-0.8 °C,0.04 °C,-0.65 °C,-1.44 °C
N[C@@H](CCCCB(O)O)C(=O)O,0.06 °C,1.28 °C,0.26 °C,-0.26 °C,-0.55 °C,0.18 °C,-0.4 °C,-0.41 °C
O=C(Oc1cccc(F)c1OC(=O)c1cccc(O)c1)c1cccc(O)c1,0.98 °C,-0.67 °C,0.91 °C,0.57 °C,-0.64 °C,0.41 °C,-0.91 °C,1.67 °C
N[C@](CCCCB(O)O)(CCN1CCCCC1)C(=O)O,0.12 °C,2.02 °C,1.3 °C,-0.19 °C,-0.19 °C,0.26 °C,-1.26 °C,0.59 °C
Cn1ncc(-c2nn(C)c3ncnc(N4CCC4)c23)c1-c1ccc(C(F)(F)F)cc1,0.03 °C,-2.92 °C,-1.77 °C,-0.3 °C,-1.09 °C,0.4 °C,-2.16 °C,-2.31 °C
Cc1cc(C)c(CNC(=O)c2cc(Cl)c3c(c2C)O[C@@](C)([C@H]2CC[C@H](N(C)C)CC2)O3)c(=O)[nH]1,0.37 °C,-1.88 °C,0.46 °C,0.43 °C,-0.76 °C,0.07 °C,-0.52 °C,-2.02 °C
CCNC(=O)NCCSC[C@H]1O[C@@H](n2cnc3c(N)ncnc32)[C@H](O)[C@@H]1O,0.85 °C,-1.51 °C,0.53 °C,0.63 °C,-0.36 °C,-1.34 °C,-0.19 °C,-1.13 °C
CCCOC(=O)N1CCN(C(=O)c2ccc3c(Cl)cc(-c4ccc(C5(N)CC5)cc4)nc3c2)C[C@H]1C,0.57 °C,-1.83 °C,0.05 °C,0.03 °C,-1.68 °C,-7.2 °C,0.93 °C,-3.45 °C
